Results as given in PubChem BioAssay (Tox21).
Inconclusive results are not listed. A call without a number means that no potency is given here. Values without a mark were called inactive. Calls of active or inactive are those of the source. Unless noted, calls come from the whole dose curve; as a rule, active = well fitted curve in the direction sought with a large enough effect in the repeat runs; inconclusive = weak or mixed curves; inactive = no such curve, though single readings can be large; an effect the other way counts as inactive or inconclusive.

Tests used:
[1] = qHTS assay to identify small molecule agonists of the RXR signaling pathway - cell viability counter screen (AID 1159529);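 note: HEK 293T cells carrying an RXR-alpha UAS beta-lactamase reporter; series mostly up to about 77 µM; nearly all actives have a fitted effect of over 50% in size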
Procedure, shortened: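 RXR-alpha-UAS-bla HEK 293T cells in medium with 2% charcoal-stripped FBS were preincubated 5 hr, then exposed to compounds for 16 hr at 37 C. Viability was read as CellTiter-Glo luminescence after 30 min at room temperature.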

[2] = qHTS assay to identify small molecule antagonists of the retinoid acid receptor (RAR) signaling pathway - cell viability counter screen (AID 1159551); note: nearly all actives have a fitted effect of over 35% in size
Procedure, shortened: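 C3RL4 RARE-luciferase cells, 1,000/well, incubated overnight, then dosed with compound plus 1 uM retinol (final). After 6 hr at 37 C, viability read by CellTiter-Glo ATP luminescence following 30 min at room temperature.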

[3] = qHTS assay to identify small molecule antagonists of the retinoic acid receptor (RAR) signaling pathway (AID 1159552; note: nearly all actives have a fitted effect of over 50% in size)
Procedure, shortened: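 RARE-luc C3RL4 cells; cpds + 1 uM (final) retinol, 6 hr, 37 C/5% CO2; luciferase reagent, 30 min RT, luminescence readout. Inhibitors of retinol-driven signal scored.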

[4] = qHTS assay to identify small molecule agonists of the retinoic acid receptor (RAR) signaling pathway (AID 1159553)
Procedure, shortened: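 C3RL4 RARE-luciferase cells were seeded at 1,000/well and grown overnight at 37 C, then exposed to compounds for 6 hr at 37 C, 5% CO2. Luciferase reagent was added and luminescence was read after 30 min at room temperature.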

[5] = qHTS assay to identify small molecule antagonists of the estrogen related receptor (ERR) signaling pathway from Tox21 library - cell viability counter screen (AID 1224834); note: nearly all actives have a fitted effect of over 30% in size
Procedure, shortened: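 ERR reporter cells, 2,000 per well, rested 6 h, then exposed to compound in DMSO for 17.5 hours at 37 C. Viability read as fluorescence after 30 min with CellTiter-Fluor.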

[6] = molecular target: Luciferin 4-monooxygenase (Photinus pyralis) (UniProt P08659); experiment: qHTS assay to identify small molecule inhibitors of firefly luciferase (AID 1224835); note: series mostly up to about 120 µM; nearly all actives have a fitted effect of over 25% in size
Procedure, shortened: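 Quantitative HTS format; KM concentrations of both substrates. Purified P. pyralis FLuc activity quantified from luminescence images.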

[7] = qHTS assay to identify small molecule agonists of the constitutive androstane receptor (CAR) signaling pathway - cell viability counter screen (AID 1224836); note: series mostly up to about 92 µM; nearly all actives have a fitted effect of over 45% in size
Procedure, shortened: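 HepG2 cells stably carrying hCAR and a CYP2B6-2.2kb reporter were plated 4 h, then given compounds at 15 concentrations plus PK11195 (final 0.75 uM). After 23 h at 37 C, viability was read by CellTiter-Fluor fluorescence.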

[8] = qHTS assay to identify small molecule antagonists of the constitutive androstane receptor (CAR) signaling pathway - cell viability counter screen (AID 1224837); note: series mostly up to about 92 µM; nearly all actives have a fitted effect of over 45% in size
Procedure, shortened: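 HepG2 cells stably carrying hCAR and CYP2B6-2.2kb reporter, stimulated with 50 nM CITCO and compounds at 15 concentrations for 23 h at 37 C. Viability measured by CellTiter-Fluor fluorescence.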

[9] = molecular target: Nuclear receptor subfamily 1 group I member 3 (Homo sapiens) (UniProt Q14994); experiment: qHTS assay to identify small molecule antagonists of the constitutive androstane receptor (CAR) signaling pathway (AID 1224838); note: nearly all actives have a fitted effect of over 40% in size
Procedure, shortened: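 HepG2 cells stably carrying hCAR and a CYP2B6-2.2kb luciferase reporter, seeded 4 hrs before compound (15 concentrations). Stimulated with 50 nM CITCO for 24 hr at 37 C. ONE-Glo luminescence read after 30 min at room temperature.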

[10] = molecular target: Nuclear receptor subfamily 1 group I member 3 (Homo sapiens) (UniProt Q14994); experiment: qHTS assay to identify small molecule agonists of the constitutive androstane receptor (CAR) signaling pathway (AID 1224839); note: nearly all actives have a fitted effect of over 15% in size; note: potency is the fitted concentration of half-maximal effect
Procedure, shortened: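 HepG2 cells stably expressing hCAR and a CYP2B6-2.2kb luciferase reporter were treated with compounds at 15 concentrations plus 0.75 uM PK11195 (final) for 24 h at 37 C; luminescence was read after ONE-Glo addition.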

[11] = qHTS assay to identify small molecule antagonists of the estrogen related receptor signaling pathway with the pleiotropic PPARgamma coactivator (PGC) from Tox21 10K library - cell viability counter screen (AID 1224840; active = well fitted cell-killing curve with a large enough effect in the repeat runs, not every such curve was filed as active; note: nearly all actives have a fitted effect of over 40% in size)
Procedure, shortened: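 PGC/ERR cells (2,000/well) plated 6 h, then compound-treated for 17.5 h at 37 C. Viability measured by CellTiter-Fluor fluorescence after 30 min at 37 C, multiplexed with the pathway assay.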

[12] = qHTS assay to identify small molecule agonists of the estrogen related receptor signaling pathway with the pleiotropic PPARgamma coactivator (PGC) from Tox21 10K library (AID 1224842); note: nearly all actives have a fitted effect of over 15% in size
Procedure, shortened: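 PGC/ERR reporter cells (NTP line) were seeded 2,000 per well, rested 6 h at 37 C/5% CO2, then pin-dosed with compounds in DMSO for 18 h at 37 C; luciferase read by One-Glo luminescence after 30 min at room temperature.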

[13] = molecular target: Thyrotropin receptor (Homo sapiens) (UniProt P16473); experiment: qHTS assay to identify small molecule agonists of the thyroid stimulating hormone receptor (TSHR) signaling pathway (AID 1224843; calls by dose curve; note: nearly all actives have a fitted effect of over 45% in size)
Procedure, shortened: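 TSHR-expressing HEK293 cells (800 per well) were exposed to compounds for 30 min at room temperature. cAMP was then detected by HTRF competition with cAMP-d2 and anti-cAMP cryptate, read after 1 h at room temperature. Fifteen concentrations, triplicate.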

[14] = qHTS assay to identify small molecule antagonists of the estrogen related receptor (ERR) signaling pathway - cell viability counter screen (AID 1224818); note: series mostly up to about 46 µM
Procedure, shortened: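 ERR cells, 2,000 per well, compound added after 6 h and incubated 17.5 h at 37 C. Viability read by CellTiter-Fluor fluorescence after a further 30 min at 37 C.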

[15] = qHTS assay to identify small molecule antagonists of the estrogen related receptor signaling pathway with the pleiotropic PPARgamma coactivator (PGC) cell viability counter screen (AID 1224822; note: series mostly up to about 46 µM)
Procedure, shortened: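 PGC/ERR cells rested 6 h, then compound-treated 17.5 h at 37 C. CellTiter-Fluor added for 30 min at 37 C, viability measured by fluorescence intensity.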

[16] = qHTS assay to identify small molecule antagonists of the estrogen related receptor signaling pathway with the pleiotropic PPARgamma coactivator (PGC) from Tox21 10K library (AID 1224841; call rule not given here; note: series mostly up to about 92 µM; actives are mostly falling curves and most rising ones were filed inactive; nearly all actives have a fitted effect of over 50% in size)
Procedure, shortened: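 PGC/ERR cell line, 2,000 cells/well, pre-incubated 6 hours at 37 C, then exposed to compounds for 18 hours at 37 C; luciferase read with One-Glo luminescence after 30 min at room temperature.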

[17] = qHTS assay to identify small molecule antagonists of the estrogen related receptor (ERR) signaling pathway (AID 1224819;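 note: luminescence from an ERR-driven luciferase reporter measured with One-Glo reagent; series mostly up to about 46 µM; nearly all actives have a fitted effect of over 50% in size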)
Procedure, shortened: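 ERR reporter cell line (NTP) plated at 2,000 cells/well, settled 6 h at 37C/5% CO2, then exposed to LOPAC compounds for 18 h at 37C. One-Glo luciferase luminescence read after 30 min at room temperature.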

[18] = qHTS assay to identify small molecule agonists of the estrogen related receptor (ERR) signaling pathway (AID 1224820)
Procedure, shortened: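 ERR reporter cells (NTP line) plated 2,000/well, incubated 6 h at 37 C/5% CO2, then pinned with compounds in DMSO and held 18 h at 37 C. One-Glo added; luminescence read after 30 min at room temperature.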

[19] = test system: estrogen-related receptor alpha (ERRalpha) with PGC-1alpha coactivator, human; experiment: qHTS assay to identify small molecule antagonists of the estrogen related receptor signaling pathway with the pleiotropic PPARgamma coactivator (PGC) (AID 1224821; calls by dose curve)
Procedure, shortened: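 Cells engineered for PGC/ERR signalling (line from NTP) were plated 6 h at 37 C/5% CO2, then exposed to DMSO-dissolved compound for 18 h at 37 C. Luciferase activity was read by One-Glo luminescence after 30 min at room temperature.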

[20] = qHTS assay to identify small molecule agonists of the estrogen related receptor signaling pathway with the pleiotropic PPARgamma coactivator (PGC) (AID 1224823)
Procedure, shortened: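 PGC/ERR reporter cells were seeded, rested 6 h at 37 C/5% CO2, then exposed to compounds in DMSO by pin transfer for 18 h at 37 C. Luciferase activity was read as luminescence after One-Glo reagent and 30 min at room temperature.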

Luciferin 4-monooxygenase (Photinus pyralis), sequence (P08659 whole entry, looked up): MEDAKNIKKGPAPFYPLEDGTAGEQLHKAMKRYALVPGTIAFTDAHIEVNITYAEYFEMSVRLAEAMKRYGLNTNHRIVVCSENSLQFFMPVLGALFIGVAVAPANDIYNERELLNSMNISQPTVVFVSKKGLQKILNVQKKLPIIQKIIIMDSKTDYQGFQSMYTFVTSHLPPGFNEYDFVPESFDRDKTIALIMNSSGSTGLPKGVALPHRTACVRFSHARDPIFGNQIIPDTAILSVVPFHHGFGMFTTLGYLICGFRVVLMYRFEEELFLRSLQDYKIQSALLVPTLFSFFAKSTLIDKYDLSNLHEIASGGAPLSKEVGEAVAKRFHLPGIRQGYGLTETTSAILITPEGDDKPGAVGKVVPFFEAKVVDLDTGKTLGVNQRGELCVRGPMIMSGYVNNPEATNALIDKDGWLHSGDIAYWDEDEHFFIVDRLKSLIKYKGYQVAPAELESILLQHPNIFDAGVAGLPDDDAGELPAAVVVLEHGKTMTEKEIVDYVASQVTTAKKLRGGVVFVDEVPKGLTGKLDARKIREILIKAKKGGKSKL
Nuclear receptor subfamily 1 group I member 3 (Homo sapiens), sequence (Q14994 whole entry, looked up): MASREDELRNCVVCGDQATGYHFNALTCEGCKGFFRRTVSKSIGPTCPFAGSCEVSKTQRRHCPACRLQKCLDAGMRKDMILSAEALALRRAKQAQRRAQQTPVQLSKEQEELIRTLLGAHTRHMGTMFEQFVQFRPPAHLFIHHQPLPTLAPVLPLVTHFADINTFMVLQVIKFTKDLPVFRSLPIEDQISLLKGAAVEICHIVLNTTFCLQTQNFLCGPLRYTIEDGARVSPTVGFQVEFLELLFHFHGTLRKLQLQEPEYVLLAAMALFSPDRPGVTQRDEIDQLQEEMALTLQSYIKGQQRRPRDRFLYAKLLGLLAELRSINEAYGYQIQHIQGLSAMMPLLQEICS
Thyrotropin receptor (Homo sapiens), sequence (P16473 whole entry, looked up): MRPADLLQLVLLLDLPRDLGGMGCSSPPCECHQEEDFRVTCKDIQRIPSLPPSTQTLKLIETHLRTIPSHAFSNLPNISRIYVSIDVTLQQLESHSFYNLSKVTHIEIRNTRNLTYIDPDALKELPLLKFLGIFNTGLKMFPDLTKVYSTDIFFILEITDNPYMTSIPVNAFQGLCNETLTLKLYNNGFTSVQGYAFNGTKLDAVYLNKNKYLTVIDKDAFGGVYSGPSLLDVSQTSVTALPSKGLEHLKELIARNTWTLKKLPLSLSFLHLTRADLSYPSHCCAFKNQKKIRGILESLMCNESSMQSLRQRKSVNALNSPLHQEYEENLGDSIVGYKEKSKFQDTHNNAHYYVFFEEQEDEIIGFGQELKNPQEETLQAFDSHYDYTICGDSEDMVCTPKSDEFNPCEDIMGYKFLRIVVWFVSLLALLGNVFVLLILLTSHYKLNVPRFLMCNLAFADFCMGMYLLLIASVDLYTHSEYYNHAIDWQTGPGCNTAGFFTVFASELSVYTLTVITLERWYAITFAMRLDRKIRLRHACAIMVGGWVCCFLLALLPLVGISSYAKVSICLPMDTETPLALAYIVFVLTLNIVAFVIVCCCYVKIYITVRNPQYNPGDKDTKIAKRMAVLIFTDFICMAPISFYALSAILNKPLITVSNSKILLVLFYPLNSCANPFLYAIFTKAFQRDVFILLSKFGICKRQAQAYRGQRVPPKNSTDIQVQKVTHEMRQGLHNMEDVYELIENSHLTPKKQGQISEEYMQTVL

Compound	Potency [1]	Potency [2]	Potency [3]	Potency [4]	Potency [5]	Potency [6]	Potency [7]	Potency [8]	Potency [9]	Potency [10]	Potency [11]	Potency [12]	Potency [13]	outcome [14]	outcome [15]	Potency [16]	outcome [17]	outcome [18]	outcome [19]	outcome [20]
COc1ccc(C=O)cc1O	inactive	inactive	inactive	inactive	inactive	inactive	inactive	inactive	inactive	inactive	inactive	inactive	inactive	–	–	–	–	–	–	–
CCOC(=O)CCl	inactive	inactive	inactive	inactive	inactive	inactive	inactive	inactive	inactive	inactive	inactive	–	inactive	–	–	–	–	–	–	–
CC(C)C(C)(N)C#N (stereo not drawn)	inactive	inactive	inactive	inactive	inactive	inactive	inactive	inactive	inactive	inactive	inactive	–	–	–	–	–	–	–	–	–
NCC1(CC(=O)O)CCCCC1	inactive	inactive	inactive	inactive	inactive	–	inactive	inactive	–	–	inactive	–	inactive	inactive	inactive	–	–	–	–	–
COC(=O)c1ccccc1CS(=O)(=O)NC(=O)Nc1nc(OC)cc(OC)n1	inactive	inactive	inactive	inactive	inactive	inactive	inactive	inactive	inactive	inactive	inactive	inactive	inactive	–	–	inactive	–	–	–	–
Nc1c(Cl)c(F)nc(OCC(=O)O)c1Cl	inactive	inactive	inactive	inactive	inactive	inactive	inactive	inactive	inactive	inactive	inactive	inactive	inactive	–	–	inactive	–	–	–	–
ClCC1CO1 (stereo not drawn)	inactive	inactive	inactive	inactive	inactive	inactive	inactive	inactive	inactive	inactive	inactive	inactive	inactive	–	–	inactive	–	–	–	–
CCC(CC)(CNC(=O)CCCO)c1cccc(OC)c1	inactive	inactive	inactive	inactive	inactive	inactive	inactive	inactive	inactive	inactive	inactive	inactive	inactive	–	–	inactive	–	–	–	–
CCCN1CCC[C@@H]2Cc3[nH]ncc3C[C@H]21	inactive	inactive	inactive	inactive	inactive	inactive	inactive	inactive	inactive	inactive	inactive	inactive	inactive	inactive	inactive	inactive	inactive	inactive	inactive	inactive
CS(=O)(=O)c1ccc(C(=O)C2C(=O)CCCC2=O)c(Cl)c1COCC(F)(F)F	inactive	inactive	inactive	inactive	inactive	inactive	inactive	inactive	inactive	inactive	inactive	inactive	inactive	–	–	inactive	–	–	–	–
O=S1(=O)OCCO1	inactive	inactive	inactive	inactive	inactive	inactive	inactive	inactive	inactive	inactive	inactive	inactive	inactive	–	–	inactive	–	–	–	–
BrCCc1ccccc1	inactive	inactive	inactive	inactive	inactive	inactive	inactive	inactive	inactive	inactive	inactive	inactive	inactive	–	–	inactive	–	–	–	–
CCC(=O)c1ccc(Cl)cc1	inactive	inactive	inactive	inactive	inactive	inactive	inactive	inactive	inactive	inactive	inactive	inactive	inactive	–	–	inactive	–	–	–	–
O=c1[nH]c2ccccc2n1C1CCNCC1	inactive	inactive	inactive	inactive	inactive	inactive	inactive	inactive	inactive	inactive	inactive	–	inactive	–	–	–	–	–	–	–
[P]#[In]	inactive	inactive	inactive	inactive	inactive	inactive	inactive	inactive	inactive	inactive	inactive	inactive	inactive	–	–	inactive	–	–	–	–
CCCC[N+](=O)[O-]	inactive	inactive	inactive	inactive	inactive	inactive	inactive	inactive	inactive	inactive	inactive	inactive	inactive	–	–	inactive	–	–	–	–
CC(C)(C1CCC(O)CC1)C1CCC(O)CC1 (stereo not drawn)	inactive	inactive	inactive	inactive	inactive	inactive	inactive	inactive	inactive	19.3 µM (active)	inactive	–	–	–	–	–	–	–	–	–
CC[C@@H](CO)NC(=O)[C@@H]1C=C2c3cccc4c3c(cn4C)C[C@H]2N(C)C1	inactive	inactive	inactive	inactive	inactive	inactive	inactive	inactive	inactive	inactive	inactive	inactive	–	inactive	inactive	inactive	inactive	inactive	inactive	inactive
CCN(CCO)CCn1c(Cc2ccccc2)nc2c1c(=O)n(C)c(=O)n2C	inactive	inactive	inactive	inactive	inactive	inactive	inactive	inactive	inactive	inactive	inactive	inactive	inactive	–	–	inactive	–	–	–	–
